In PubChem BioAssay (EPA / NIEHS):
Inconclusive results are not listed. The source made the active and inactive calls. How the source made its calls, unless noted: active means hit-call score of the fitted dose curve at least 0.9, where 1 is the maximum; inactive means score below 0.9.

Legend:
[1] = target: human Retinoid X Receptor beta (RXRb), RXRB (gene 6257) (UniProt P28702); assay: ATG_RXRb_TRANS: Attagene TRANS-FACTORIAL HepG2 Assay for human Retinoid X Receptor beta (RXRb) (AID 2283013; active means hit-call score of the fitted dose curve at least 0.9, where 1 is the maximum)
Sequence of human Retinoid X Receptor beta (RXRb), RXRB (gene 6257) (P28702 whole entry, looked up, the tested form may be a part): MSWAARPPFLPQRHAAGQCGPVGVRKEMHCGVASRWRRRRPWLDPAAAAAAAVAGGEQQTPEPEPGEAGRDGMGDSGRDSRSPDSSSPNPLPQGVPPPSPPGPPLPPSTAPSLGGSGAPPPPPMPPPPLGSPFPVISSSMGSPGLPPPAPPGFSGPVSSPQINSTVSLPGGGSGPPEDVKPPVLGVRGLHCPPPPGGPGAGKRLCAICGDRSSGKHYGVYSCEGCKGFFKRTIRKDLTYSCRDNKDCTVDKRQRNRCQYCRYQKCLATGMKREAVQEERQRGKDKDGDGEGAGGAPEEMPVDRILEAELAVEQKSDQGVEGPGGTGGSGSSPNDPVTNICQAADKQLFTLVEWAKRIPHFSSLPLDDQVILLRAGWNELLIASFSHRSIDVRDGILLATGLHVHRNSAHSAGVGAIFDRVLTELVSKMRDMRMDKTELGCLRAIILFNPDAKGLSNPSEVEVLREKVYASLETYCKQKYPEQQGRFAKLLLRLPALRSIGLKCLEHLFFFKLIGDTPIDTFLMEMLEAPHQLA
Summary of the method: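 Read-out: reporter mRNA induction via RT-PCR plus capillary electrophoresis fluorescence, analysed as signal increase relative to DMSO. Cells were human HepG2, transiently transfected with GAL4-UAS reporter constructs and chimeric receptor-Gal4 fusions, dosed for 24 h.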

[2] = target: human Thyroid Receptor alpha (THRa1), THRA (gene 7067) (UniProt P10827); assay: ATG_THRa1_TRANS: Attagene TRANS-FACTORIAL HepG2 Assay for human Thyroid Receptor alpha (THRa1) (AID 2283014; active means hit-call score of the fitted dose curve at least 0.9, where 1 is the maximum)
Sequence of human Thyroid Receptor alpha (THRa1), THRA (gene 7067) (P10827 whole entry, looked up, the tested form may be a part): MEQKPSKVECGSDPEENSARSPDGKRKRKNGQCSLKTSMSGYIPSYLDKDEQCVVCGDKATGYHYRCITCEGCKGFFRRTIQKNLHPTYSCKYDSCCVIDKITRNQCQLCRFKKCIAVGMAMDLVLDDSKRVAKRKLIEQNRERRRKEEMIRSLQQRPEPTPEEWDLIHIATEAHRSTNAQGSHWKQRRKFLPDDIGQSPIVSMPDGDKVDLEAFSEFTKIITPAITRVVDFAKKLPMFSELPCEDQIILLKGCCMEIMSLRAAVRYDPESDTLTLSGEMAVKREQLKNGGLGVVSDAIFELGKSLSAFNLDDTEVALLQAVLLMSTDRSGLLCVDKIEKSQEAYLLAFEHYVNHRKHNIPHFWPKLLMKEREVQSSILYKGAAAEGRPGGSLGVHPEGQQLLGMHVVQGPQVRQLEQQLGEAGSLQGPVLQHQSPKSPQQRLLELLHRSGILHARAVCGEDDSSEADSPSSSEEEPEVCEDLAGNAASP
Summary of the method: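 HepG2 cells transiently transfected with multiplexed GAL4-UAS reporter units for exogenous chimeric THRa1-Gal4; reporter mRNA measured 24 h after dosing by RT-PCR, 6-FAM labelling, HpaI digestion and capillary electrophoresis. Gain-of-signal fitted versus DMSO baseline.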

[3] = read-out: E-selectin (Homo sapiens) (UniProt P16581); assay: BSK_3C_Eselectin: BioMAP Diversity Plus: 3C Assay for Eselectin Biomarker Activity (AID 2283015); details: primary human endothelial cells (HUVEC); actives raise or lower the signal
Summary of the method: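 Primary human umbilical vein endothelial cells (3C system) were dosed with chemical and cell-surface E-selectin measured by ELISA 24 h later. Bidirectional curve fitting used DMSO as negative control and baseline.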

[4] = read-out: Interleukin-1 alpha (IL1a), IL1A (gene 3552); assay: BSK_BE3C_IL1a: BioMAP Diversity Plus: BE3C Assay for Interleukin-1 alpha (IL1a) Biomarker Activity (AID 2283016); details: primary human bronchial epithelial cells; actives raise or lower the signal
Summary of the method: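 ELISA read-out of IL-1a from human lung bronchial epithelial primary cells, 24 h post-dose. Gain or loss of signal fitted relative to DMSO negative control.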

[5] = read-out: Monocyte Chemoattractant Protein-1 (MCP1), CCL2 (gene 6347); assay: BSK_3C_MCP1: BioMAP Diversity Plus: 3C Assay for Monocyte Chemoattractant Protein-1 (MCP1) Biomarker Activity (AID 2283017); details: primary human endothelial cells (HUVEC); actives raise or lower the signal
Summary of the method: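 Primary human umbilical vein endothelial cells (3C system) were exposed to test chemical for 24 h, after which MCP-1 was quantified by ELISA. Activity was fitted bidirectionally against DMSO as negative control and baseline.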

[6] = read-out: Monocyte Chemoattractant Protein-1 (MCP1), CCL2 (gene 6347); assay: BSK_4H_MCP1: BioMAP Diversity Plus: 4H Assay for Monocyte Chemoattractant Protein-1 (MCP1) Biomarker Activity (AID 2283018); details: primary human endothelial cells (HUVEC); actives raise or lower the signal
Summary of the method: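 HUVEC primary cells, 24 h post-dose, MCP-1 by ELISA. Gain or loss of signal fitted bidirectionally vs DMSO baseline. Cytotoxicity: SRB stain (0.1% after 10% TCA fixation), read 560 nm, parallel cultures.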

[7] = read-out: Human Leukocyte Antigen - DR isotype (HLADR), HLA-DRA (gene 3122); assay: BSK_3C_HLADR: BioMAP Diversity Plus: 3C Assay for Human Leukocyte Antigen - DR isotype (HLADR) Biomarker Activity (AID 2283019); details: primary human endothelial cells (HUVEC); actives raise or lower the signal
Summary of the method: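 Primary human umbilical vein endothelial cells (3C system) were dosed with compound and cell-surface HLA-DR was quantified by ELISA at 24 h. Activity was fitted bidirectionally against DMSO as negative control and baseline.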

[8] = read-out: Interleukin-8 (IL8), CXCL8 (gene 3576); assay: BSK_3C_IL8: BioMAP Diversity Plus: 3C Assay for Interleukin-8 (IL8) Biomarker Activity (AID 2283020); details: primary human endothelial cells (HUVEC); actives raise or lower the signal
Summary of the method: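 HUVEC, 3C stimulation; 24 h compound exposure; IL-8 read by ELISA; gain or loss of signal fitted relative to DMSO control.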

[9] = target: Retinoic acid receptor RXR-alpha (Homo sapiens) (UniProt P19793); assay: ATG_RXRa_TRANS: Attagene TRANS-FACTORIAL HepG2 Assay for human Retinoid X Receptor alpha (RXRa) (AID 2283012; active means hit-call score of the fitted dose curve at least 0.9, where 1 is the maximum)
Sequence of Retinoic acid receptor RXR-alpha (Homo sapiens) (P19793 whole entry, looked up, the tested form may be a part): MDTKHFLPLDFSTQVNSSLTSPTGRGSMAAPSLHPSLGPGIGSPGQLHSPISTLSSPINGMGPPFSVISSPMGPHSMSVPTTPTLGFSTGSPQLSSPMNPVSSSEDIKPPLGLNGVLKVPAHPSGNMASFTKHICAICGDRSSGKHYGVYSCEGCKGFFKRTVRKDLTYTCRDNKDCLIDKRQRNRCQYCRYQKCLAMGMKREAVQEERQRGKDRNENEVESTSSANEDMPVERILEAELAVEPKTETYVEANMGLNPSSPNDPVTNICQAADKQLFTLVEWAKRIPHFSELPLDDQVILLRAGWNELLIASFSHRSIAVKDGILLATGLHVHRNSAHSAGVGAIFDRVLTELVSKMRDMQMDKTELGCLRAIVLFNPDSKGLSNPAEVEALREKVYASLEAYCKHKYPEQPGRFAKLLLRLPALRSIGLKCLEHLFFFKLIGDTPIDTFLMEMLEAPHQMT
Summary of the method: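 Read-out: fluorescent reporter-transcript fragments quantified by capillary electrophoresis after RT-PCR. Transiently transfected HepG2 cells carrying GAL4-UAS reporters and NR-GAL4 chimeras were exposed to chemical for 24 h; activity scored as increase over DMSO.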

Measured: AC50

Sequence of E-selectin (Homo sapiens) (P16581 whole entry, looked up): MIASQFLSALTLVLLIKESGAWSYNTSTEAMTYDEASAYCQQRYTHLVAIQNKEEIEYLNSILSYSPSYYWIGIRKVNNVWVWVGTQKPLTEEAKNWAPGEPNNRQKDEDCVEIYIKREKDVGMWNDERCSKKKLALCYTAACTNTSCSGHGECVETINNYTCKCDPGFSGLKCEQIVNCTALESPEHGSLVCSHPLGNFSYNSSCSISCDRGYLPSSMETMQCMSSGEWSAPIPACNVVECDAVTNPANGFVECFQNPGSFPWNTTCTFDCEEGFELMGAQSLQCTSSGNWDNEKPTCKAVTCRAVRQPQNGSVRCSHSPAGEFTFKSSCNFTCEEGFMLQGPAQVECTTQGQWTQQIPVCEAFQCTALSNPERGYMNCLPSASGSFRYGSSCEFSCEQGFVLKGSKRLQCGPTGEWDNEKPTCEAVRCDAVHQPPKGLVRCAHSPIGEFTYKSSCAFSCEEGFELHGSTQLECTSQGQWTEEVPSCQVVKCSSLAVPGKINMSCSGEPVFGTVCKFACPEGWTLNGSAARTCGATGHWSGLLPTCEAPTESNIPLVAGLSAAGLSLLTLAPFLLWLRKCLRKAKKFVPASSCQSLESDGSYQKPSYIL

CC(C)COC(=O)CCCCC(=O)OCC(C)C
inactive: [1] | [2] | [3] | [4] | [5] | [6] | [7] | [8]

CCc1cc(C2=C(C(=O)O)N(c3ccccc3C(F)(F)F)S(=O)(=O)c3ccccc32)cc2c1OCO2
inactive: [9] | [3] | [4] | [5] | [6] | [8]
active: [7] 24.8 µM

CN(C)CCCN1c2ccccc2Sc2ccc(Cl)cc21
inactive: [9]
active: [3] 33 µM | [4] 31.1 µM | [5] 30.4 µM | [6] 4.5 µM | [7] 29.1 µM | [8] 20 µM

Cn1cnc2c1c(=O)[nH]c(=O)n2C
inactive: [9] | [3] | [4] | [5] | [6] | [7] | [8]

Nc1nc(Cl)nc2c1ncn2[C@H]1C[C@H](O)[C@@H](CO)O1
inactive: [9] | [1] | [4] | [5] | [6] | [7] | [8]

CC(=O)OC1CC(C)OC(C)O1 (stereo unspecified)
inactive: [9] | [1] | [4] | [5] | [6] | [7] | [8]

CC(C)c1cccc(C(C)C)c1
active: [1] 100 µM
inactive: [9] | [4] | [5] | [6] | [7] | [8]

NC=O
inactive: [1] | [2] | [4] | [5] | [6] | [7] | [8]

O=C1NC(=O)C(c2ccccc2)(c2ccccc2)N1
inactive: [9] | [3] | [4] | [5] | [6] | [7] | [8]

CN(C)C(=O)NC1(c2ccccc2)CCN(CC[C@@]2(c3ccc(F)c(F)c3)CN(C(=O)c3ccccc3)CCO2)CC1
inactive: [9] | [4] | [5] | [6] | [7] | [8]

CC(C)OC(=O)C(C)(C)Oc1ccc(C(=O)c2ccc(Cl)cc2)cc1
inactive: [9] | [4]
active: [1] 26.9 µM | [5] 30.2 µM | [6] 25.3 µM | [7] 14.2 µM | [8] 14.1 µM

S=c1[nH]c2ccccc2s1
inactive: [9] | [3] | [4] | [5] | [6] | [7] | [8]

C/C=C/C=C/C(=O)O
active: [1] 41.5 µM
inactive: [2] | [3] | [4] | [5] | [6] | [7] | [8]

CCC(C)N(C)C(=O)c1cc2ccccc2c(-c2ccccc2Cl)n1 (stereo unspecified)
inactive: [9] | [4] | [5] | [6] | [7] | [8]

Cc1c(C)c2c(c(C)c1O)CCC(C)(COc1ccc(CC3SC(=O)NC3=O)cc1)O2 (stereo unspecified)
active: [4] 29.3 µM | [5] 30.6 µM | [6] 9.95 µM | [8] 20 µM
inactive: [9]

CCCCCCCC(=O)OC
inactive: [1] | [2] | [3] | [4] | [5] | [6] | [7] | [8]

CS(=O)(=O)c1ccc([C@@H](C[C@H]2CCC(=O)C2)C(=O)Nc2cnccn2)cc1Cl
inactive: [9] | [1] | [4] | [5] | [6] | [7] | [8]

CC(N)=O
inactive: [9] | [2] | [4] | [5] | [6] | [7] | [8]

CCc1nc(N)nc(N)c1-c1ccc(Cl)cc1
inactive: [9] | [1] | [4] | [5] | [6] | [7] | [8]

OCC(O)CO
inactive: [4] | [5] | [6] | [7] | [8]

C#CC(O)C(CC)CCCC (stereo unspecified)
inactive: [1] | [4] | [5] | [6] | [7] | [8]

Cc1cc(Cc2ccc(N)c(C)c2)ccc1N
inactive: [1] | [3] | [4] | [5] | [6] | [7] | [8]

CC(C)NCC(O)c1ccc(O)c(O)c1 (stereo unspecified)
inactive: [1] | [3] | [4] | [5] | [6] | [7] | [8]

NC1CCCCC1
inactive: [1] | [2] | [4] | [5] | [6] | [7] | [8]

Cc1occc(=O)c1O
inactive: [3] | [4] | [5] | [6] | [7] | [8]

O=C(O)c1[nH]n(-c2ccc(S(=O)(=O)O)cc2)c(=O)c1N=Nc1ccc(S(=O)(=O)O)cc1
inactive: [4] | [5] | [6] | [7] | [8]

C/C=C/c1ccc(OC)cc1
inactive: [1] | [4] | [5] | [6] | [7] | [8]

CC1=C(C)S(=O)(=O)CCS1(=O)=O
inactive: [2] | [3] | [4] | [5] | [6] | [7] | [8]

CC(=O)S[C@H](C(=O)N[C@H]1Cc2ccccc2[C@H]2CCC[C@@H](C(=O)O)N2C1=O)C(C)C
inactive: [4] | [5] | [6] | [7] | [8]

CC(C)(C)c1ccccc1
inactive: [4] | [5] | [6] | [7] | [8]

c1ccc2occc2c1
inactive: [2] | [4] | [5] | [6] | [7] | [8]

CC(COCC(C)OC(=O)c1ccccc1)OC(=O)c1ccccc1 (stereo unspecified)
inactive: [2] | [3] | [4] | [5] | [6] | [7] | [8]

CCCCCCC(CCCCCCCCCCC(=O)OCC(COC(C)=O)OC(C)=O)OC(C)=O (stereo unspecified)
active: [1] 50 µM | [4] 12.3 µM
inactive: [2] | [5] | [6] | [7] | [8]

CCCCC(CC)COP(=O)(OCC(CC)CCCC)OCC(CC)CCCC (stereo unspecified)
inactive: [3] | [4]
active: [5] 18.2 µM | [6] 20 µM | [7] 20 µM | [8] 14 µM

Oc1ccc(O)cc1
inactive: [4] | [5] | [6] | [8]
active: [7] 23.5 µM

OCC(CO)n1cnc(-c2ccc(F)cc2)c1-c1ccnc(Oc2ccccc2)n1
inactive: [3] | [4] | [6]
active: [5] 1.08 µM | [7] 0.254 µM | [8] 0.852 µM

O=C(N[C@@H](c1ccccc1)[C@@H]1CCCCN1)c1cccc(C(F)(F)F)c1Cl
active: [4] 36 µM | [5] 20 µM | [7] 29.2 µM | [8] 12.7 µM
inactive: [3] | [6]

CC1(C)C(=O)NC(=O)N1CO
inactive: [1] | [4] | [5] | [6] | [7] | [8]

O=C(Oc1ccccc1)c1cccc(C(=O)Oc2ccccc2)c1
inactive: [2] | [4] | [5] | [6] | [7] | [8]

Cc1cn([C@H]2C=C[C@@H](CO)O2)c(=O)[nH]c1=O
inactive: [3] | [4] | [5] | [6] | [7] | [8]

Cc1ccc(-c2cc(C(F)(F)F)nn2-c2ccc(S(N)(=O)=O)cc2)cc1
active: [4] 33.3 µM | [5] 37.8 µM | [6] 27.8 µM | [7] 31 µM | [8] 32.7 µM

CC(C)c1cccc(C(C)C)c1NC(=O)NS(=O)(=O)c1cc(C(C)(C)O)co1
inactive: [4] | [5] | [6] | [7] | [8]

O=C(O)CC(O)(CC(=O)O)C(=O)O
inactive: [3] | [4] | [5] | [6] | [7] | [8]

COC(=O)CCC(=O)OC
inactive: [3] | [4] | [5] | [6] | [7] | [8]

CCCC(=O)O
inactive: [4] | [5] | [6] | [7] | [8]

CCCCCCCCCCCCCCCCO
inactive: [2] | [3] | [4] | [5] | [6] | [7] | [8]

CO[C@@H]1COCC[C@@H]1N[C@@H]1CC[C@@](C(=O)N2CCc3ncc(C(F)(F)F)cc3C2)(C(C)C)C1
inactive: [4] | [5] | [6] | [7] | [8]

O=Cc1ccccc1C=O
inactive: [1] | [4] | [5] | [6] | [7] | [8]

CN(C)CCCN(C)CCCN(C)C
active: [1] 23.8 µM
inactive: [3] | [4] | [5] | [6] | [7] | [8]
